Laboratory results as given in article PMC7862700, “An all-to-all approach to the identification of sequence-specific readers for epigenetic DNA modifications on cytosine”.

Experiments:
Experiment in all cases: DAPPL (digital affinity profiling via proximity ligation, sequencing); 10 mM Tris-HCl pH 7.5, 50 mM NaCl, 1 mM DTT, 4% glycerol, room temperature, 30 min; GST-TFs on glutathione beads, 16-mer random dsDNA library, 0.1% formaldehyde crosslink after washing; high values mean tight binding
Conditions in all cases: protein: recombinant; tags: N-terminal GST; dsDNA, one strand shown
ELK1 = molecular target: T1, ELK1 (Homo sapiens, UniProt P19419 1-428)
T1 sequence: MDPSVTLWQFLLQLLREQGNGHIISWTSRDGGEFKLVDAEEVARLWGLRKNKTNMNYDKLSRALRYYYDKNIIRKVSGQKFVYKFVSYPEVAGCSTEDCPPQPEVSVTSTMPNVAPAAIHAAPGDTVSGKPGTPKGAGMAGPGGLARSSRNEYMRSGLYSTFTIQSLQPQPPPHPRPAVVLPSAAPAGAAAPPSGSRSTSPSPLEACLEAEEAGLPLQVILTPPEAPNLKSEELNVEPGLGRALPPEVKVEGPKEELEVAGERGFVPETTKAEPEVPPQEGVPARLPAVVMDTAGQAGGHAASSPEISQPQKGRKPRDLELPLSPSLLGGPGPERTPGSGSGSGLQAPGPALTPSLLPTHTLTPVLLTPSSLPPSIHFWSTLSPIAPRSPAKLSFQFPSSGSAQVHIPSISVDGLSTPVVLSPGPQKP
Summary of the method: (§1)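 Pools were built from human transcription factors expressed in yeast as GST fusions, captured on glutathione beads and DNA-barcoded, along with a tag-only sample. Incubation with 200 nmole of a 16-mer random double-stranded DNA library lasted 30 min at room temperature in Tris/NaCl/DTT/glycerol buffer, and was followed by washing, 0.1% formaldehyde crosslinking, proximity ligation, PCR amplification and Illumina NextSeq500 sequencing. Binding signal is the quotient of each hexamer's read frequency for a factor and its frequency for the tag-only sample.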

GABPA = molecular target: T2, GABPA (Homo sapiens, UniProt Q06546 1-454)
T2 sequence: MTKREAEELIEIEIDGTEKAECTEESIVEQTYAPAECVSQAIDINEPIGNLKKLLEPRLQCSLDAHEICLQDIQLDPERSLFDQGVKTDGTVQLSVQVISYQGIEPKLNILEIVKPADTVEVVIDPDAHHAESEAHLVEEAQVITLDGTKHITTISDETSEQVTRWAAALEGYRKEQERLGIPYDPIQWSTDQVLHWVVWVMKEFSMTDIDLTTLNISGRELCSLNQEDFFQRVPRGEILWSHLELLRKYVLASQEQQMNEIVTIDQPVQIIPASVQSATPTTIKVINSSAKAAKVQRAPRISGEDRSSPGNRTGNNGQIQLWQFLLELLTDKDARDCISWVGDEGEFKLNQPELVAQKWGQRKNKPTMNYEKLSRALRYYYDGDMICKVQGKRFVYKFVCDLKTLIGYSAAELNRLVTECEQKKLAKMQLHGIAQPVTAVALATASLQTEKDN
Summary of the method: as §1

ERG = molecular target: T3, ERG (Homo sapiens, UniProt P11308 1-479)
T3 sequence: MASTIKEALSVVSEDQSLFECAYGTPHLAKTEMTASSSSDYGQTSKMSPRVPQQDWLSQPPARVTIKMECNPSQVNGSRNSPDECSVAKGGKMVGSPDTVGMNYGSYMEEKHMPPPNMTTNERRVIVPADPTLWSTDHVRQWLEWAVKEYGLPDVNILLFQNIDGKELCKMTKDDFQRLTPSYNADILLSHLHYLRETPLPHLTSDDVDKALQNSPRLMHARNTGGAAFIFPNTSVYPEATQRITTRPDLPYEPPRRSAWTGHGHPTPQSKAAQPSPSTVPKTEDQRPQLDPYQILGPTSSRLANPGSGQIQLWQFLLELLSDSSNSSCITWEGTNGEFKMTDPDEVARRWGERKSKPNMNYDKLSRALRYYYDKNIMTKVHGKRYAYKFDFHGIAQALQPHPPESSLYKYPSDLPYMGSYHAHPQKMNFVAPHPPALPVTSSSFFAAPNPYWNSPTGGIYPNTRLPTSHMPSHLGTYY
Summary of the method: as §1

ELF1 = ELF1 (Homo sapiens, UniProt P32519 1-619)
ELF1, sequence (P32519 whole entry): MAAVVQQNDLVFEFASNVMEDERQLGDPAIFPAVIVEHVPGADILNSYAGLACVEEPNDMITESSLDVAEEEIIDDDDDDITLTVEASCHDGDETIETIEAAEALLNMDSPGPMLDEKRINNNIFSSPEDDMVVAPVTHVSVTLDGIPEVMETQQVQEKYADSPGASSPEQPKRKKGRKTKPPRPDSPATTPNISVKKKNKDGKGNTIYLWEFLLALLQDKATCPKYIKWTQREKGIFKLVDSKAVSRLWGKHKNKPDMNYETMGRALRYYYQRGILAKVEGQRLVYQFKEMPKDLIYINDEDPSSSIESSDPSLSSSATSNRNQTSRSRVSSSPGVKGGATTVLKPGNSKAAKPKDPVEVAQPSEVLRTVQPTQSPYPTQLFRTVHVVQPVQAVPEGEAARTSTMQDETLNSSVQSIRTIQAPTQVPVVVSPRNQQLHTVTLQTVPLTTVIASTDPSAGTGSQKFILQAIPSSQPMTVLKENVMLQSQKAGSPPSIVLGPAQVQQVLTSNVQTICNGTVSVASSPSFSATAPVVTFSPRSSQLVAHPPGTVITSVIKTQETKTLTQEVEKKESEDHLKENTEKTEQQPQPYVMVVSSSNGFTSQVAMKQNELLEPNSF
Summary of the method: as §1

EHF = molecular target: T4, EHF (Homo sapiens, UniProt Q9NZC4 1-300)
T4 sequence: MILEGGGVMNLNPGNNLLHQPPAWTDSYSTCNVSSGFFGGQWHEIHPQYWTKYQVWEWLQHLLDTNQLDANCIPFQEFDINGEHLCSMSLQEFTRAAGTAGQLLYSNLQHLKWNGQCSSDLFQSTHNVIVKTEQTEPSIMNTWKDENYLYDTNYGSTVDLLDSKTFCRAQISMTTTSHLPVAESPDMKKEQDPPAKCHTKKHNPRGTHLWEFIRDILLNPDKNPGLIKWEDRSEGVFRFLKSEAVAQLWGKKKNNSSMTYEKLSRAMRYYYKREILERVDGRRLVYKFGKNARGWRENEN
Summary of the method: as §1

SPIB = SPIB (Homo sapiens, UniProt Q01892 1-262)
SPIB, sequence (Q01892 whole entry): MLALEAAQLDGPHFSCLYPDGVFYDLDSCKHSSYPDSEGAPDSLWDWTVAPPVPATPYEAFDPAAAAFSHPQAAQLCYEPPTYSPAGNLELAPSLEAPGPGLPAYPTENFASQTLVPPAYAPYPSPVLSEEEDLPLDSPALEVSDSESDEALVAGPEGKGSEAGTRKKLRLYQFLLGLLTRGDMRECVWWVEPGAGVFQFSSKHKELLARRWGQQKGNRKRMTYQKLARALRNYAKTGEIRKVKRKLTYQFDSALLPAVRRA
Summary of the method: as §1

FEV = molecular target: T5, FEV (Homo sapiens, UniProt Q99581 1-238)
T5 sequence: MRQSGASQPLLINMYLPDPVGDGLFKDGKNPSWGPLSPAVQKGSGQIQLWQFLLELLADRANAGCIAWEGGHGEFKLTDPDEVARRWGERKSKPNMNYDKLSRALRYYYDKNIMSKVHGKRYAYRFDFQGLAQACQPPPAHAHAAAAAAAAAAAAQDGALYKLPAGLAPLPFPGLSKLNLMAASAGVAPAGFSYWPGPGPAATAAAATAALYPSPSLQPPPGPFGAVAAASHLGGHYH
Summary of the method: as §1

ETV5 = ETV5 (Homo sapiens, UniProt P41161 1-510)
ETV5, sequence (P41161 whole entry): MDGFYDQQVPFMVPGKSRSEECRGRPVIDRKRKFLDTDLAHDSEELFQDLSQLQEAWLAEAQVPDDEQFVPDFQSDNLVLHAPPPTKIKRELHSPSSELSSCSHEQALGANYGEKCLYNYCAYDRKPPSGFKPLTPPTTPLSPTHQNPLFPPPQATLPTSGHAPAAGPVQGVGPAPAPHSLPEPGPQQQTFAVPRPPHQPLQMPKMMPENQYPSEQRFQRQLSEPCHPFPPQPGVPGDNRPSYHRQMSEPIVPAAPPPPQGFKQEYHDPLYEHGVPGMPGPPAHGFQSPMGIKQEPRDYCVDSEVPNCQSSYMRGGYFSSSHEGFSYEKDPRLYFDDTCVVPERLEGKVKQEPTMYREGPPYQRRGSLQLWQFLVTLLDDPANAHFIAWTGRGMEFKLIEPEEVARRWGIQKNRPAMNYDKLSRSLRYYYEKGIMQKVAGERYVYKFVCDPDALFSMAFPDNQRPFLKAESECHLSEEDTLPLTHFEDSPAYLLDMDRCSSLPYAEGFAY
Summary of the method: as §1

ELF4 = ELF4 (Homo sapiens, UniProt Q99607 1-663)
ELF4, sequence (Q99607 whole entry): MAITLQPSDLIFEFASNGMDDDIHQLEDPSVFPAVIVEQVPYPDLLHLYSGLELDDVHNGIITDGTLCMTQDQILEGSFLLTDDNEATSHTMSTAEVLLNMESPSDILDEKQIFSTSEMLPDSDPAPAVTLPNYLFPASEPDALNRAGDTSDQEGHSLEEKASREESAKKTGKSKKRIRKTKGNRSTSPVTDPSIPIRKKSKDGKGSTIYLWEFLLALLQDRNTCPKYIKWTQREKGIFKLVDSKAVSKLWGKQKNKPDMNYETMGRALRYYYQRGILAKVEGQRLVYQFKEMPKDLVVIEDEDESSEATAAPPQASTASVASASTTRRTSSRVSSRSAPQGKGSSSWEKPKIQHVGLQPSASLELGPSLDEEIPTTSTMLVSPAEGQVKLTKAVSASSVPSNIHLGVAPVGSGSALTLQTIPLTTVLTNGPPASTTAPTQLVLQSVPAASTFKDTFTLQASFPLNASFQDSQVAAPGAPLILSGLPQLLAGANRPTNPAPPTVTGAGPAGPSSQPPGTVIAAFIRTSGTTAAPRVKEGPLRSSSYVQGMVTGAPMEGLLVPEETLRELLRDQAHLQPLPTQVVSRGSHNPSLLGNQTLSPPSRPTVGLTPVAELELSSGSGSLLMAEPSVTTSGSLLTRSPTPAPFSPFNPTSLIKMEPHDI
Summary of the method: as §1

ELK4 = molecular target: T6, ELK4 (Homo sapiens, UniProt P28324-2 1-405)
T6 sequence: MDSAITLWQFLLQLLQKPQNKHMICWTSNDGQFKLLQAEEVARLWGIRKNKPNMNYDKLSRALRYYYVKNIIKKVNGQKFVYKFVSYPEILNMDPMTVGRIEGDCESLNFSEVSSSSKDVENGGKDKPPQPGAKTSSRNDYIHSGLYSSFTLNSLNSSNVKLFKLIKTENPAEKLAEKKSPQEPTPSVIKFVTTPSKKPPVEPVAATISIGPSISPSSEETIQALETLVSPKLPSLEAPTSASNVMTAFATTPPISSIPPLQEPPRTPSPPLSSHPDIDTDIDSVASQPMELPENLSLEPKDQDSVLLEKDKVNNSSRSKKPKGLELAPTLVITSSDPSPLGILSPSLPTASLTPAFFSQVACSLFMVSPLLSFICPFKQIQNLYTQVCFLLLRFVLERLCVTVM
Summary of the method: as §1

ELF3 = molecular target: T7, ELF3 (Homo sapiens, UniProt P78545 1-371)
T7 sequence: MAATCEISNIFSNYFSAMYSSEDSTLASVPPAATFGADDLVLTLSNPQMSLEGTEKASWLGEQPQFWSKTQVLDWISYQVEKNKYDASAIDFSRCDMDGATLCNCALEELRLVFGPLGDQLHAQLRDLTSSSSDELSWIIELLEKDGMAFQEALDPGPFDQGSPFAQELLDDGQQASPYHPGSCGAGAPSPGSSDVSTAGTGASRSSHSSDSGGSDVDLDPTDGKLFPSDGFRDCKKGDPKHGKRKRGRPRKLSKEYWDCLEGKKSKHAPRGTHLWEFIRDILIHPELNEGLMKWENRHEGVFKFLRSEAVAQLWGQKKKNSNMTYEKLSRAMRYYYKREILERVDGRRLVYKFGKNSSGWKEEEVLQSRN
Summary of the method: as §1

ETV1 = ETV1 (Homo sapiens, UniProt P50549 1-477)
ETV1, sequence (P50549 whole entry): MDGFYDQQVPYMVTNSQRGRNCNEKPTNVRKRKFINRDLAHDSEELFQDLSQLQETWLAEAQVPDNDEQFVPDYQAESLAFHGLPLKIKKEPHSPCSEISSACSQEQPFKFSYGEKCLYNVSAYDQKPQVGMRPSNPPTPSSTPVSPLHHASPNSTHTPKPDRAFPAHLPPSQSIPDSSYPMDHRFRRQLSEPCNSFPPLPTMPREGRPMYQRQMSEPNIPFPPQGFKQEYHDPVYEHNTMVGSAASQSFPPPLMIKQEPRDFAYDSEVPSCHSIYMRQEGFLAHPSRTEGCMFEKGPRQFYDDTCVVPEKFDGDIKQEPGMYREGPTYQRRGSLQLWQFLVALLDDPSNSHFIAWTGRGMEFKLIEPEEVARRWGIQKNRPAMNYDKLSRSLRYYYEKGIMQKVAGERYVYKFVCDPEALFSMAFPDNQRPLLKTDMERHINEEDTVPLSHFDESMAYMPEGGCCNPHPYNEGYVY
Summary of the method: as §1

ERF = molecular target: T8, ERF (Homo sapiens, UniProt P50548 1-548)
T8 sequence: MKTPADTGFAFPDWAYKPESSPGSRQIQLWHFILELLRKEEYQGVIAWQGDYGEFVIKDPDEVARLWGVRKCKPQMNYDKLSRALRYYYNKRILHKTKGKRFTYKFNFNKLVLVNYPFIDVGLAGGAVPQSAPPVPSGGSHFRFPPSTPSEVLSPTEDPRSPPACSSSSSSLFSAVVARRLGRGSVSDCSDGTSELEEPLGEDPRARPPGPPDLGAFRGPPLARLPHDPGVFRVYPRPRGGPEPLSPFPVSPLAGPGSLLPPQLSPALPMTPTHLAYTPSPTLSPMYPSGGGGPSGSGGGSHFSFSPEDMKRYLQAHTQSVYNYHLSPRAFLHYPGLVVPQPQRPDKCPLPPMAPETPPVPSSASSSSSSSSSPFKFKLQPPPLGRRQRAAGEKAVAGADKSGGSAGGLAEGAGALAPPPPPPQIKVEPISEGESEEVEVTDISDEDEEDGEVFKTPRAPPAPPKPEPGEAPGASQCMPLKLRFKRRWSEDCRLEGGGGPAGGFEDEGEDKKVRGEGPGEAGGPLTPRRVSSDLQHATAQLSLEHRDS
Summary of the method: as §1

ETV3L = molecular target: T9, ETV3L (Homo sapiens, UniProt Q6ZN32 1-361)
T9 sequence: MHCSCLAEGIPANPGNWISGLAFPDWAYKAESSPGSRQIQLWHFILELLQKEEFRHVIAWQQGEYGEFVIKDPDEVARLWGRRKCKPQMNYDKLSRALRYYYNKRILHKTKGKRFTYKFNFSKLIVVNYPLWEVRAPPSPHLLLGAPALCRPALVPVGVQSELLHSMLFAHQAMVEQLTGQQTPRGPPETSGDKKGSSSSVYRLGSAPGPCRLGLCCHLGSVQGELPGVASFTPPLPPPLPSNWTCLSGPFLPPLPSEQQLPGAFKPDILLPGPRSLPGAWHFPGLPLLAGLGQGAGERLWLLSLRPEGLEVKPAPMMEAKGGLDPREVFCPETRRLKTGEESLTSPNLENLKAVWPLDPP
Summary of the method: as §1

ETS2 = molecular target: T10, ETS2 (Homo sapiens, UniProt P15036 1-469)
T10 sequence: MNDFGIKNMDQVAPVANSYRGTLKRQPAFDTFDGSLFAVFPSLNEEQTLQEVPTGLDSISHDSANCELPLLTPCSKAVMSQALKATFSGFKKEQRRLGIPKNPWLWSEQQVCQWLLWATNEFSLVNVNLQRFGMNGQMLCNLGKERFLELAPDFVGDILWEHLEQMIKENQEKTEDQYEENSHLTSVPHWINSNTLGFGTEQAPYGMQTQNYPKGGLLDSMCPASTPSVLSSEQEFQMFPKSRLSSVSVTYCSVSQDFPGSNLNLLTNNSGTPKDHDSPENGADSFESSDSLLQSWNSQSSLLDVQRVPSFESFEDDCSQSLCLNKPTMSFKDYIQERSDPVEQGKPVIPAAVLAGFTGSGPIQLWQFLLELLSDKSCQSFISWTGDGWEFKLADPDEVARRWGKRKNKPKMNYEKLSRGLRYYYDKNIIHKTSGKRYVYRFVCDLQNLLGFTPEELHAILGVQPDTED
Summary of the method: as §1

SPDEF = molecular target: T11, SPDEF (Homo sapiens, UniProt O95238 1-335)
T11 sequence: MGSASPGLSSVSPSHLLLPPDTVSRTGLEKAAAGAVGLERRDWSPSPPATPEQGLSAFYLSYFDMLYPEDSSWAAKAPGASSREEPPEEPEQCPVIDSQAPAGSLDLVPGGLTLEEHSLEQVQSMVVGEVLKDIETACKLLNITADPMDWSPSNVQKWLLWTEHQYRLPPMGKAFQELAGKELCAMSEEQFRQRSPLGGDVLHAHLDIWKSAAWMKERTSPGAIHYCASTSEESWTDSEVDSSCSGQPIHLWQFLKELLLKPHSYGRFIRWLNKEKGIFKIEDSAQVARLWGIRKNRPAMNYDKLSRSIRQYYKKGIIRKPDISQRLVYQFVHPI
Summary of the method: as §1

ETV7 = molecular target: T12, ETV7 (Homo sapiens, UniProt Q9Y603 1-341)
T12 sequence: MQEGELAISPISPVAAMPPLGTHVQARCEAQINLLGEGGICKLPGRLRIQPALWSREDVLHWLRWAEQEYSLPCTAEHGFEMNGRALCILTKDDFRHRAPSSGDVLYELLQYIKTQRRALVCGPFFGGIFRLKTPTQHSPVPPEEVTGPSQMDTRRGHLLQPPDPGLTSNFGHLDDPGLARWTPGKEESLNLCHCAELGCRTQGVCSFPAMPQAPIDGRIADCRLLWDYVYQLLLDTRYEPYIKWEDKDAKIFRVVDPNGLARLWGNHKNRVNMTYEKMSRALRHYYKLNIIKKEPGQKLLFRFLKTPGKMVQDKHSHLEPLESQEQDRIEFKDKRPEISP
Summary of the method: as §1

ETV3 = molecular target: T13, ETV3 (Homo sapiens, UniProt P41162-2 1-143)
T13 sequence: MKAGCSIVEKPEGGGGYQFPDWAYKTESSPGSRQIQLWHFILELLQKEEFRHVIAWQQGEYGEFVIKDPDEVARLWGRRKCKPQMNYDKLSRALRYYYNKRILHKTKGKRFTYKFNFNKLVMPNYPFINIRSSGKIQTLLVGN
Summary of the method: as §1

ETV6 = ETV6 (Homo sapiens, UniProt P41212 1-452)
ETV6, sequence (P41212 whole entry): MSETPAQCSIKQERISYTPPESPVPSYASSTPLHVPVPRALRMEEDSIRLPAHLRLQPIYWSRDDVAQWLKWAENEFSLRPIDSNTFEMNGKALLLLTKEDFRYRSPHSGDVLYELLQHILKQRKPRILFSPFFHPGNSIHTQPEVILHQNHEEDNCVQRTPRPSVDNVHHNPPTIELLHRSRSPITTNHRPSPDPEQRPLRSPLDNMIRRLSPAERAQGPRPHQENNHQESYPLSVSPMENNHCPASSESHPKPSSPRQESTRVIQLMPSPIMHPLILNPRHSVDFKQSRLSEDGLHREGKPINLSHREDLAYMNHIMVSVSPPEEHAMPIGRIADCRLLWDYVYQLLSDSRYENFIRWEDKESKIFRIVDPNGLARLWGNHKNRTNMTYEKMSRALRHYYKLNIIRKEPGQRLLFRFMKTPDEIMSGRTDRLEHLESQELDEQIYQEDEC
Summary of the method: as §1

Question: What does the source list for GGCTAC?
Answer: binding signal (ELK1): 1.12 fold enrichment (6-mer frequency, TF over GST control); binding signal (GABPA): 1.18 fold enrichment (6-mer frequency, TF over GST control); binding signal (ERG): 1.09 fold enrichment (6-mer frequency, TF over GST control); binding signal (ELF1): 1.26 fold enrichment (6-mer frequency, TF over GST control); binding signal (EHF): 1.07 fold enrichment (6-mer frequency, TF over GST control); binding signal (SPIB): 1.16 fold enrichment (6-mer frequency, TF over GST control); binding signal (FEV): 1.1 fold enrichment (6-mer frequency, TF over GST control); binding signal (ETV5): 1.22 fold enrichment (6-mer frequency, TF over GST control); binding signal (ELF4): 1.17 fold enrichment (6-mer frequency, TF over GST control); binding signal (ELK4): 1.1 fold enrichment (6-mer frequency, TF over GST control); binding signal (ELF3): 1.18 fold enrichment (6-mer frequency, TF over GST control); binding signal (ETV1): 1.12 fold enrichment (6-mer frequency, TF over GST control); binding signal (ERF): 1.12 fold enrichment (6-mer frequency, TF over GST control); binding signal (ETV3L): 1.16 fold enrichment (6-mer frequency, TF over GST control); binding signal (ETS2): 1.2 fold enrichment (6-mer frequency, TF over GST control); binding signal (SPDEF): 1.22 fold enrichment (6-mer frequency, TF over GST control); binding signal (ETV7): 1.26 fold enrichment (6-mer frequency, TF over GST control); binding signal (ETV3): 1.07 fold enrichment (6-mer frequency, TF over GST control); binding signal (ETV6): 1.2 fold enrichment (6-mer frequency, TF over GST control)
